Experimental findings from PubChem BioAssay (NCI) are described below.

Molecules are shown by their SMILES. Compounds without any hit were thinned out: in the full panel of roughly 79,000, 15% have a hit. Unmarked numbers belong to inactive results. Calls of active or inactive are those of the source. No stated cut-off is given here; in the data, active means growth inhibition above about 70%; inactive means the rest.

A short description of assay [1]: NCI Yeast Anticancer Drug Screen. Data for the rad50 strain (AID 155).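 Further: 0% = growth of vehicle-only cultures of the same strain.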 Conditions: S. cerevisiae rad50 strain growth inhibition; at 50.0 µM; hits give high values. In outline: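 Growth of the mutant yeast was measured after compound exposure and referenced to vehicle-treated cultures.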
Assay [2] can be described thus: NCI Yeast Anticancer Drug Screen. Data for the mec2-1 strain (AID 157). Conditions: S. cerevisiae mec2-1 strain, at 50.0 µM, hits give high values. In short, it runs like this: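 Mutant yeast (mec2-1) grown with compound; growth inhibition relative to vehicle control reported.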
Assay [3] can be described thus: NCI Yeast Anticancer Drug Screen. Data for the sgs1 mgt1 strain (AID 161).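 Further: 0% = growth of cultures given vehicle only.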 Conditions: S. cerevisiae sgs1 mgt1 strain, at 50.0 µM, hits give high values. In outline:
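Yeast cells carrying a defined DNA-repair defect were exposed to test compounds. Growth inhibition was measured relative to vehicle-treated controls.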

Assay [4] can be described thus: NCI Yeast Anticancer Drug Screen. Data for the cln2 rad14 strain (AID 165).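 Further: 0% = growth equal to vehicle treated cultures.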 To be noted: S. cerevisiae cln2 rad14 strain, at 50.0 µM, hits give high values. In short, it runs like this: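 Readout is yeast growth inhibition versus vehicle-treated controls, using a strain with cln2 and rad14 alterations exposed to compound.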
The nature of assay [5]: NCI Yeast Anticancer Drug Screen. Data for the bub3 strain (AID 167). Conditions: S. cerevisiae bub3 mutant strain, at 50.0 µM, hits give high values. In short, it runs like this:
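Whole-cell yeast assay. The mutant strain was incubated with compounds, and growth inhibition was determined by comparison with vehicle-treated cells.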

Assay [6] in a line: NCI Yeast Anticancer Drug Screen. Data for the mlh1 rad18 strain (AID 175). To be noted: S. cerevisiae mlh1 rad18 strain growth inhibition; at 50.0 µM; hits give high values. In outline: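 Genetically defined yeast (DNA repair-deficient) exposed to compounds; growth inhibition determined relative to vehicle.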

Consider `CSC1NC(c2ccccc2)=C(C#N)C(=O)N1C1OCC(OC(C)=O)C(OC(C)=O)C1OC(C)=O` (stereo not given), for which the growth inhibition in assay [1] was -9.1%; in assay [2], -15.6%; in assay [3], -39.2%; in assay [4], 4.75%; in assay [5] it was 3.4%; in assay [6], -1.5%.
For the compound `c1ccc(C2=Nc3ccccc3C(c3ccccc3)=Nc3ccccc32)cc1`, the growth inhibition in assay [1] is 1.05%; in assay [2], 3.7%; in assay [3] it was -8.95%; in assay [4], -18.5%; in assay [5] it was -1.8%; in assay [6], 2.05%.
In the case of `Fc1ccc(F)c(C(Nc2nncs2)Nc2nncs2)c1`, the growth inhibition in assay [1] is 7.3%; in assay [2] it was -8.75%; in assay [3] it was 7.75%; in assay [4] it was 2.4%; in assay [5] it was 8.45%; in assay [6] it was 7.85%.
On to `O=C(OCC1OC(OC(=O)c2ccc([N+](=O)[O-])cc2)CC(OC(=O)c2ccc([N+](=O)[O-])cc2)C1OC(=O)c1ccc([N+](=O)[O-])cc1)c1ccc([N+](=O)[O-])cc1` (stereo not given), for which the growth inhibition in assay [1] is 11.2%; in assay [2], 15.2%; in assay [3], 4.1%; in assay [4], -7.35%; in assay [5], -4.15%; in assay [6] it was 36.5%.
As for `CCC1OC(=O)CC(O)C(C)C(OC2OC(C)C(O)C(N(C)C)C2O)C(CC=O)CC(C)C(=O)/C=C/C2(C)OC2C1C` (stereo not given), the growth inhibition in assay [1] was -13.4%; in assay [2] it was -43%; in assay [3], -23.5%; in assay [4] it was -18.7%; in assay [5], -28.9%; in assay [6], -36.4%.
For the compound `C[N+]1(C)CCCC(O)(C(=O)c2ccccc2)C1` (stereo not given), the growth inhibition in assay [1] was -5.2%; in assay [2], -10.3%; in assay [3], -14.3%; in assay [4], 6.6%; in assay [5], -2.4%; in assay [6], 17.1%.
For `Nc1ccc(Cl)c(N)c1`, the growth inhibition was 9.1% in assay [1]; 26.4% in assay [2]; 18.2% in assay [3]; 20.1% in assay [4]; 14.9% in assay [5]; 21.9% in assay [6].
For the compound `CN(C)C=NCC(O)c1ccccc1` (stereo not given), the growth inhibition was 13.3% in assay [1]; 15% in assay [2]; 0% in assay [3]; -3% in assay [4]; -21.2% in assay [5]; -22.1% in assay [6].
Take `N#Cc1nnc2cc(-c3ccccc3)nn2c1-c1cccs1`: the growth inhibition was 0.6% in assay [1]; -8.6% in assay [2]; 15.8% in assay [3]; 21.1% in assay [4]; 4.1% in assay [5]; 6.35% in assay [6].
Consider `CC(O)C12OC1CC1C3CC4OC45CC(O)CCC5(C)C3CCC12C` (stereo not given), for which the growth inhibition in assay [1] was 36.5%; in assay [2] it was 20.6%; in assay [3], 38.7%; in assay [4], 31.1%; in assay [5], 36.9%; in assay [6], 9.1%.
Turning to `N#C/C(C(=O)NCc1ccccc1)=C(/N)N1CCCC1`, the growth inhibition is -4.95% in assay [1]; -16.2% in assay [2]; 0.25% in assay [3]; -16.6% in assay [4]; -5.3% in assay [5]; -0.15% in assay [6].
In the case of `c1ccc(-c2csc(-c3nc(-c4ccccc4)cs3)n2)cc1`, the growth inhibition in assay [1] is -0.55%; in assay [2] it was 50%; in assay [3], 30.6%; in assay [4], -6.85%; in assay [5] it was 33%; in assay [6], 60.6%.
For the compound `O=C(NCCCCC(Br)C(=O)O)c1ccccc1` (stereo not given), the growth inhibition in assay [1] was -30%; in assay [2], -5.5%; in assay [3], -33.4%; in assay [4], -53.2%; in assay [5], -1.55%; in assay [6], -34.9%.
`c1cc(CSC2=NCCN2)ccc1CSC1=NCCN1`: the growth inhibition in assay [1] was -8%; in assay [2], 9.25%; in assay [3], -9.2%; in assay [4], -24.3%; in assay [5], 8.9%; in assay [6], -3.85%.
As for `COC(CN1C(=O)CSC1=S)OC`, the growth inhibition in assay [1] is 10.8%; in assay [2] it was -1.65%; in assay [3], 27.1%; in assay [4], 17.2%; in assay [5], 29.1%; in assay [6] it was -6.8%.
Turning to `CCCCc1ccc(Nc2nc(OC)c3ncn(C4CC(O)C(CO)O4)c3n2)cc1` (stereo not given), the growth inhibition in assay [1] is 88.1% (active); in assay [2], 90.2% (active); in assay [3] it was 67.2%; in assay [4] it was 57.8%; in assay [5], 69.5%; in assay [6], 86.8% (active).
On to `CC(=O)Nc1ccc(S(=O)(=O)NC(=O)NCCC(C)C)cc1`, for which the growth inhibition was 1.95% in assay [1]; 2.45% in assay [2]; 9.8% in assay [3]; -20.2% in assay [4]; 8.6% in assay [5]; 7.85% in assay [6].
Regarding `COc1ccc(NC(=O)c2cc3cc(N=Nc4ccc(Br)cc4)ccc3oc2=O)cc1`, the growth inhibition in assay [1] is -30.9%; in assay [2], 14.4%; in assay [3], -15.2%; in assay [4], 0.05%; in assay [5], -28.5%; in assay [6], -17.6%.
`Cc1ccccc1-n1c(C)nc(-c2ccccc2)cc1=O`: the growth inhibition is -23.4% in assay [1]; -47.2% in assay [2]; -4.9% in assay [3]; 15.5% in assay [4]; -9.4% in assay [5]; 2.8% in assay [6].
As for `C=C(NC(C)=O)C(=O)O`, the growth inhibition in assay [1] is -4.65%; in assay [2] it was -7.4%; in assay [3] it was -11%; in assay [4], 4.5%; in assay [5], 10.9%; in assay [6], 4.15%.
Turning to `COc1cc(CC(=O)O)c(Br)cc1C`, the growth inhibition was 5.95% in assay [1]; 20.9% in assay [2]; 4.15% in assay [3]; 0.05% in assay [4]; -0.85% in assay [5]; -2.65% in assay [6].
With `CC(=O)Oc1cc(C)c2c(c1C)C1OC(=O)C(C)C1CC2` (stereo not given), the growth inhibition was 12.6% in assay [1]; -12.7% in assay [2]; 18.6% in assay [3]; 16.3% in assay [4]; 4.8% in assay [5]; 17.1% in assay [6].
In the case of `Cc1cc(C)nc(NS(=O)(=O)c2ccc(Nc3c4ccccc4nc4c(C(=O)Nc5ccc(S(=O)(=O)N=C(N)N)cc5)cccc34)cc2)n1`, the growth inhibition is 24.1% in assay [1]; 35.8% in assay [2]; 30.9% in assay [3]; 35.2% in assay [4]; 19.6% in assay [5]; 44.1% in assay [6].
Regarding `CCCCCCCCCCCCCCCCN(O)C(=O)c1cnc[nH]1`, the growth inhibition is 29.8% in assay [1]; 26.6% in assay [2]; 30.2% in assay [3]; 25.4% in assay [4]; 11.1% in assay [5]; 22.6% in assay [6].
As to `C=CCNC(=S)N(C)Cc1ccccc1Cl`, the growth inhibition is -7.2% in assay [1]; 35.5% in assay [2]; 34.8% in assay [3]; -25.9% in assay [4]; 36.4% in assay [5]; 33.6% in assay [6].
On to `O=C(c1ccc(Cl)c(Cl)c1)N1CCCCC1`, for which the growth inhibition in assay [1] is -1.25%; in assay [2], -7%; in assay [3], 13.8%; in assay [4], -48.5%; in assay [5], -12.5%; in assay [6] it was -6.25%.
As for `CCN(CC)c1ccc(C(=O)c2ccccc2C(=O)O)c(O)c1`, the growth inhibition was -38.2% in assay [1]; -8.75% in assay [2]; -27.4% in assay [3]; 5.35% in assay [4]; -15.8% in assay [5]; 5.2% in assay [6].
In the case of `Cc1cc2c(cc1Cl)SC(N/N=C(\N)c1ccc(Cl)cc1)=NS2(=O)=O`, the growth inhibition in assay [1] is -34.2%; in assay [2] it was -0.8%; in assay [3], -12.3%; in assay [4], -16.2%; in assay [5], -14.4%; in assay [6], -8.1%.
With `NCc1ccccc1`, the growth inhibition in assay [1] is -2.5%; in assay [2], 7.75%; in assay [3] it was -2.2%; in assay [4], -41.4%; in assay [5] it was -18.9%; in assay [6], -3.85%.
On to `CN(C(=O)C12C3C4C1C1C2C3C41C(=O)N(C)C(C)(C)C)C(C)(C)C` (stereo not given), for which the growth inhibition is 13.9% in assay [1]; 11.5% in assay [2]; -7.4% in assay [3]; 9.45% in assay [4]; 23.4% in assay [5]; -2.4% in assay [6].
For `Nc1c(S(N)(=O)=O)cc(S(N)(=O)=O)cc1S(N)(=O)=O`, the growth inhibition in assay [1] was 0.75%; in assay [2] it was -20.6%; in assay [3], -36%; in assay [4], -24.6%; in assay [5], -29.2%; in assay [6], -16%.
Turning to `OC12C=CC(CCCC1)O2` (stereo not given), the growth inhibition was 0.35% in assay [1]; -6.65% in assay [2]; -7.4% in assay [3]; 3.2% in assay [4]; 10.3% in assay [5]; 4.9% in assay [6].
As for `Cc1ccccc1C(c1ccccc1C)C(CC(=O)O)CC(=O)O`, the growth inhibition in assay [1] was 11.7%; in assay [2] it was 14.2%; in assay [3] it was 10.6%; in assay [4], -102%; in assay [5], 5.05%; in assay [6], -2.6%.
With `CCOC(=O)CCCC(=O)N(CC(=O)OCC)Cc1ccccc1`, the growth inhibition was 2.6% in assay [1]; 12.1% in assay [2]; 13.2% in assay [3]; -4.9% in assay [4]; 5% in assay [5]; -5.85% in assay [6].
Take `CC(=O)Oc1ccc(C(C)C)cc1`: the growth inhibition was -9.55% in assay [1]; -30.9% in assay [2]; -25.3% in assay [3]; -13.6% in assay [4]; -11.2% in assay [5]; -1.6% in assay [6].
For `Cc1ccc(N=Nc2sc(N)nc2-c2ccc(Cl)cc2)cc1`, the growth inhibition is 28.6% in assay [1]; -2.55% in assay [2]; 35.6% in assay [3]; 39.6% in assay [4]; 17.1% in assay [5]; 62.9% in assay [6].
With `C/C(=N\NC(=O)c1ccccc1O)c1cccc(/C(C)=N/NC(=O)c2ccccc2O)n1.O=S(=O)([O-])[O-].[Fe+2]`, the growth inhibition was 11.4% in assay [1]; 38.8% in assay [2]; 39.5% in assay [3]; -0.9% in assay [4]; 0.65% in assay [5]; 40.7% in assay [6].
In the case of `Fc1cccc(CSc2cnnc(SCc3cccc(F)c3)c2SCc2cccc(F)c2)c1`, the growth inhibition was -14.8% in assay [1]; -7.1% in assay [2]; -13.7% in assay [3]; 14.6% in assay [4]; -10.8% in assay [5]; -32% in assay [6].
In the case of `CCCCCCCCCCCCCC(=O)CC`, the growth inhibition in assay [1] was 56.3%; in assay [2], -3.35%; in assay [3] it was 17.9%; in assay [4], 19.1%; in assay [5] it was 12.4%; in assay [6], 21.9%.
For `O=P(O)(CP(=O)(c1ccccc1)c1ccccc1)c1ccccc1`, the growth inhibition was 15.3% in assay [1]; 7.25% in assay [2]; 15.9% in assay [3]; 16.2% in assay [4]; 5.9% in assay [5]; 10.9% in assay [6].
